The record followed here is paper PMC5700166.

Residue numbers refer to the chain shown, from its start.

Holding throughout (assay): protein-binding microarray (PBM); PBM: ~300 nM protein, 6 mM HEPES pH 7.8, 80 mM KCl, 0.5 mM EDTA, 0.5 mM EGTA, 6% glycerol, 35 ng/ul poly-dIdC, 1% milk, 1 h, room temperature; Ap Aiptasia and Nv Nematostella (sea anemones) / Co Capsaspora / Aq Amphimedon (sponge) / Dm Drosophila / Hu human; RHD is the Rel homology domain; high values mean tight binding
What all share (conditions): dsDNA, one strand shown

In one assay the target is T1, GST-Ap-NF-kB RHD (Exaiptasia pallida (Aiptasia), UniProt A0A913YAJ5 2-422).
T1 sequence: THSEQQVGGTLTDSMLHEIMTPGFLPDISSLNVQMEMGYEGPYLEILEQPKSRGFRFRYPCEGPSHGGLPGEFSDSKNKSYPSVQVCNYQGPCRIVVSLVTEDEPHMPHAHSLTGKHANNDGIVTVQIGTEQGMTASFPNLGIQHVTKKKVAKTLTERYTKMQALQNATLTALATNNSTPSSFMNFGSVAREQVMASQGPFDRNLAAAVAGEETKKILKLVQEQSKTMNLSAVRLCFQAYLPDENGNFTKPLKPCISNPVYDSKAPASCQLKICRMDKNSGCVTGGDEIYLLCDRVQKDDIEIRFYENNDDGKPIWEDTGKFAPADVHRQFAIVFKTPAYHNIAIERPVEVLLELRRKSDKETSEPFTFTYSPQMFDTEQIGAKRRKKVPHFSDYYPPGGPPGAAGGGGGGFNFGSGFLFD

Assay [1] concerns the target T2, GST-Nv-NF-kB (Cys allele) (Nematostella vectensis, UniProt E5G601 2-411).
T2 sequence: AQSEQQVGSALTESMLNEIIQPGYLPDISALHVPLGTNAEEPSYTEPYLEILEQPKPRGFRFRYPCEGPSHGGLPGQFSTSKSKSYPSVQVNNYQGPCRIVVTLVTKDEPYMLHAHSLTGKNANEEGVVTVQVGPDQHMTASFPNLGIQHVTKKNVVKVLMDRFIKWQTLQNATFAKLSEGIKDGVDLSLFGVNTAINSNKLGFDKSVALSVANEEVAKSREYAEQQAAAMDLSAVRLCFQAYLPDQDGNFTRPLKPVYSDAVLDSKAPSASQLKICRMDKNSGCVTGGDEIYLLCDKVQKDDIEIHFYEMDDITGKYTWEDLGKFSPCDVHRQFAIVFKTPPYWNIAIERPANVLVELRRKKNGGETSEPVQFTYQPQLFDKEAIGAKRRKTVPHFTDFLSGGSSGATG

Assay [2] has as its target T3, GST-Nv-NF-kB (Ser allele) (Nematostella vectensis, UniProt A7UNT2 2-411).
T3 sequence: T2 sequence with Q21R, C66S, S207N, E215Q, V217A, E225K, A268E, D399E

A further assay addresses T4, GST-Co-NF-kB (Capsaspora owczarzaki, UniProt F1ARL5 200-546).
T4 sequence: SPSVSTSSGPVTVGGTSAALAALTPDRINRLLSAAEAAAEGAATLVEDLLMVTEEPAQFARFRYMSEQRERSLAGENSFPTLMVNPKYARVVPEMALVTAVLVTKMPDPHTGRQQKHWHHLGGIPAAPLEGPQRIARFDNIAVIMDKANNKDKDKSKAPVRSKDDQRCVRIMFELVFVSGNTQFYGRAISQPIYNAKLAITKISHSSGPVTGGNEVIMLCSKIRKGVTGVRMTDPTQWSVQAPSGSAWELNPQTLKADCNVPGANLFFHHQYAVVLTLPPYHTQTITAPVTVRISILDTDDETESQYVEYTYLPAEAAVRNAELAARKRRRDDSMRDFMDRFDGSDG

The next assay deals with T5, GST-Dm-Relish (Drosophila melanogaster, UniProt Q94527 99-473).
T5 sequence: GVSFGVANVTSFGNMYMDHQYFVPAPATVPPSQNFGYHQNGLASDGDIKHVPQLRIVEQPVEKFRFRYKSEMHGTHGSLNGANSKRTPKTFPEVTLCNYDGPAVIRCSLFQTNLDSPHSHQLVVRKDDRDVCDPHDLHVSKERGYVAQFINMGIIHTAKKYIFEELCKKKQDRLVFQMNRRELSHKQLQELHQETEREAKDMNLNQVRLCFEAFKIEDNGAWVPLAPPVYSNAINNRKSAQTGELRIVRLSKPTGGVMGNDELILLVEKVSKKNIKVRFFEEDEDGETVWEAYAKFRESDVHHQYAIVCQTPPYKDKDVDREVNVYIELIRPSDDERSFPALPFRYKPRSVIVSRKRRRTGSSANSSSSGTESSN

The target of another assay is T6, GST-Aq-NF-kB (Amphimedon queenslandica, UniProt A9Y5G7 2-389).
T6 sequence: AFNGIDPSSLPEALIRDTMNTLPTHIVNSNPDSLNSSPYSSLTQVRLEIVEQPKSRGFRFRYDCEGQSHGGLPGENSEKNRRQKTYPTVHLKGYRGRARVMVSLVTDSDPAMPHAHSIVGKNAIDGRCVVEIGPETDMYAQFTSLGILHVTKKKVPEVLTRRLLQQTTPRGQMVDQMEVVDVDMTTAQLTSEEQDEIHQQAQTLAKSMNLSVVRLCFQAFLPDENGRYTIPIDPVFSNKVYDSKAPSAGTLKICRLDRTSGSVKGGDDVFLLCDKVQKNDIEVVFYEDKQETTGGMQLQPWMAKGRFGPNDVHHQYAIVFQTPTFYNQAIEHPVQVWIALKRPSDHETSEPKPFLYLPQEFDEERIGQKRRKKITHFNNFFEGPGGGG

The target of the next assay is GST-Hu-p50 (Homo sapiens, UniProt P19838 7-356).
GST-Hu-p50, sequence (P19838 7-356): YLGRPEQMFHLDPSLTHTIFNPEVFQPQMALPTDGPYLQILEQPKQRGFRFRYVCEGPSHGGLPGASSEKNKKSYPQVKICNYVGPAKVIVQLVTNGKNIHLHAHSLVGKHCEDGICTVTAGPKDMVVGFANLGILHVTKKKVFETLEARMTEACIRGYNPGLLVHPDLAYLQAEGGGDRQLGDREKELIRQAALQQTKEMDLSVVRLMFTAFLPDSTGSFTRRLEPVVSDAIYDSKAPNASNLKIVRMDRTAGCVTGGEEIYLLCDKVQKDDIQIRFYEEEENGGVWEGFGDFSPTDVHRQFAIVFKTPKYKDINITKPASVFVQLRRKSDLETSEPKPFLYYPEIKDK

On to “CCGATTAACATCAAGTCCCCCCATGATGTTAATCGGGTCTTGATTCGCTTGACGCTGCTG”, for which the binding signal in the assay with GST-Ap-NF-kB RHD came to 5.62 z-score; in assay [1], 4.07 z-score; in assay [2], 3.94 z-score; with GST-Co-NF-kB, 6.53 z-score; with GST-Dm-Relish, 4.21 z-score; in the assay with GST-Aq-NF-kB, 4.39 z-score. This sequence also registered a binding signal in the assay with GST-Hu-p50 of 3.78 z-score.

Turning to “CCGATTAACATCACGGTTTTCCCTGATGTTAATCGGGTCTTGATTCGCTTGACGCTGCTG”, the binding signal with GST-Ap-NF-kB RHD is 3.99 z-score; in assay [1], 5.02 z-score; in assay [2], 6.45 z-score; with GST-Co-NF-kB it was 4.63 z-score; with GST-Dm-Relish, 4.43 z-score; with GST-Aq-NF-kB, 5.43 z-score. In the assay with GST-Hu-p50, this sequence registered a binding signal of 3.91 z-score.

Take “CCGATTAACATCACGGGAGTCCCTGATGTTAATCGGGTCTTGATTCGCTTGACGCTGCTG”: the binding signal with GST-Ap-NF-kB RHD amounted to 5.38 z-score; in assay [1] it was 3.94 z-score; in assay [2], 4.12 z-score; with GST-Co-NF-kB, 1.57 z-score; in the assay with GST-Dm-Relish, 8.97 z-score; in the assay with GST-Aq-NF-kB, 5.18 z-score. Moreover, the binding signal with GST-Hu-p50 amounted to 3.45 z-score.

On to “CCGATTAACATCAACAAATTCCCTGATGTTAATCGGGTCTTGATTCGCTTGACGCTGCTG”, for which the binding signal amounted to 3.83 z-score in the assay with GST-Ap-NF-kB RHD; 5.69 z-score in assay [1]; 6.87 z-score in assay [2]; 4.16 z-score with GST-Co-NF-kB; 5.03 z-score with GST-Dm-Relish; 4.44 z-score with GST-Aq-NF-kB. The sequence further yielded a binding signal with GST-Hu-p50 of 4.56 z-score.

As to “CCGATTAACATCAAAACCCCCCTTGATGTTAATCGGGTCTTGATTCGCTTGACGCTGCTG”, the binding signal worked out at 8.76 z-score with GST-Ap-NF-kB RHD; 7.32 z-score in assay [1]; 7.84 z-score in assay [2]; 3.85 z-score with GST-Co-NF-kB; 10.5 z-score with GST-Dm-Relish; 8.03 z-score in the assay with GST-Aq-NF-kB. The binding signal in the assay with GST-Hu-p50 was 7 z-score.

As for “CCGATTAACATCAGGGGAGGTAATGATGTTAATCGGGTCTTGATTCGCTTGACGCTGCTG”, the binding signal with GST-Ap-NF-kB RHD was 2.69 z-score; in assay [1] it was 2.66 z-score; in assay [2], 4.61 z-score; with GST-Co-NF-kB it was 3.71 z-score; with GST-Dm-Relish, 1.22 z-score; with GST-Aq-NF-kB, 2.71 z-score. This sequence also came in with a binding signal in the assay with GST-Hu-p50 of 2.14 z-score.

Take “CCGATTAACATCAAACAGCCCCCTGATGTTAATCGGGTCTTGATTCGCTTGACGCTGCTG”: the binding signal was found to be 3.65 z-score in the assay with GST-Ap-NF-kB RHD; 4.11 z-score in assay [1]; 2.49 z-score in assay [2]; 1.91 z-score with GST-Co-NF-kB; 2.9 z-score with GST-Dm-Relish; 5.29 z-score with GST-Aq-NF-kB. The same sequence came in with a binding signal with GST-Hu-p50 of 3.92 z-score.

Consider “CCGATTAACATCAAAATTCCCCTTGATGTTAATCGGGTCTTGATTCGCTTGACGCTGCTG”, for which the binding signal in the assay with GST-Ap-NF-kB RHD turned out to be 10.1 z-score; in assay [1] it was 12.5 z-score; in assay [2] it was 14.2 z-score; in the assay with GST-Co-NF-kB, 7.63 z-score; with GST-Dm-Relish, 9.78 z-score; with GST-Aq-NF-kB, 9.63 z-score. This sequence also came in with a binding signal in the assay with GST-Hu-p50 of 8.23 z-score.

“CCGATTAACATCACGAATCCCCCTGATGTTAATCGGGTCTTGATTCGCTTGACGCTGCTG”: the binding signal is 8.06 z-score with GST-Ap-NF-kB RHD; 6.45 z-score in assay [1]; 7.96 z-score in assay [2]; 5.16 z-score in the assay with GST-Co-NF-kB; 6.03 z-score with GST-Dm-Relish; 5.26 z-score in the assay with GST-Aq-NF-kB. For the same sequence, the binding signal with GST-Hu-p50 worked out at 6.72 z-score.

Consider “CCGATTAACATCAGGCTTTCCCCTGATGTTAATCGGGTCTTGATTCGCTTGACGCTGCTG”, for which the binding signal is 6.49 z-score with GST-Ap-NF-kB RHD; 7.29 z-score in assay [1]; 7.71 z-score in assay [2]; 4.87 z-score with GST-Co-NF-kB; 7.38 z-score with GST-Dm-Relish; 7.22 z-score with GST-Aq-NF-kB. For the same sequence, the binding signal in the assay with GST-Hu-p50 amounted to 4.79 z-score.

On to “CCGATTAACATCAAAAATACCCTTGATGTTAATCGGGTCTTGATTCGCTTGACGCTGCTG”, for which the binding signal was 5.7 z-score with GST-Ap-NF-kB RHD; 9.05 z-score in assay [1]; 7.74 z-score in assay [2]; 1.68 z-score in the assay with GST-Co-NF-kB; 7.04 z-score with GST-Dm-Relish; 7.5 z-score in the assay with GST-Aq-NF-kB. The sequence further showed a binding signal with GST-Hu-p50 of 6.41 z-score.
